# In article PMC7819943, “Rice protein-binding microarrays: a tool to detect cis-acting elements near promoter regions in rice”:
# The full ranking holds about 68,000 sequences; the median of “fluorescence intensity (a.u.)” is about 9,100, and the highest 2% start at about 16,000. The entries come from a sample that favours the highest values as a whole.
# Target: OsWRKY34 (Oryza sativa, UniProt Q0JBA9 1-250)
# Assay: protein-binding microarray (RPBM); PBS, 2% BSA, 51.3 ng/ul salmon testes DNA, 50 uM zinc acetate, 200 nM TF, 25 C, 1 h; high values mean tight binding
# Conditions: protein: recombinant; tags: N-terminal polyhistidine and DsRed monomer fusion (pET32a); label: CyDye5-dUTP incorporated in the synthesized complementary strand; 3' TTTTT single-stranded linker to array surface; dsDNA, one strand shown
# How it was run: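 Binding signal here means per-feature fluorescence intensity in arbitrary units. The values were read on an Axon 4000B scanner after a custom Agilent array, double-stranded by primer extension with Cy5-dUTP, was incubated with 200 nM protein at 25 °C for 1 h in PBS with 2% BSA, salmon testes DNA and 50 µM zinc acetate, then washed. The proteins were transcription factors with an N-terminal polyhistidine tag and DsRed, expressed in E. coli BL21-CodonPlus and purified on Ni–NTA.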
# OsWRKY34, sequence (Q0JBA9 entry or part of it): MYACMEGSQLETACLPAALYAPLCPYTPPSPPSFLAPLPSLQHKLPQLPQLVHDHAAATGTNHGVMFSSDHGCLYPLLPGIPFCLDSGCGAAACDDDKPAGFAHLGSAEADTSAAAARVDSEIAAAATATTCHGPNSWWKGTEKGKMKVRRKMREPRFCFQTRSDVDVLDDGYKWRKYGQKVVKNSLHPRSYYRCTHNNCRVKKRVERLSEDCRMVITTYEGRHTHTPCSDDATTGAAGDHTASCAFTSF
row,Sequence,binding signal
1,TCTCGGGCCGAAACGGTCAACGCGTTTACCGGTGGCATAACGGAGTCACCTAGTGCAG,17500 fluorescence intensity (a.u.)
2,CTAGCCCGTTAACATTACTGTTCATCTCCCTATCCGTCTCCGGAGTCACCTAGTGCAG,9570 fluorescence intensity (a.u.)
3,CGCGGGTGGTCTGGTCTCTCTCTCGTATCGTATCGTATCACGGAGTCACCTAGTGCAG,16700 fluorescence intensity (a.u.)
4,ATCCACTCCAGTCCCGTCCCGTTTCCTTGCTGCCCGGCCGCGGAGTCACCTAGTGCAG,9660 fluorescence intensity (a.u.)
5,GAGCACATACTTTGGTCATTAATGGTGATTATAATGATATCGGAGTCACCTAGTGCAG,8820 fluorescence intensity (a.u.)
6,AAAGTTGGGGTCAGGTGGTTTTGGTTCTGTGTTCAAGGGACGGAGTCACCTAGTGCAG,11500 fluorescence intensity (a.u.)
7,TTCTTGCCGGAGGAGGGGCAGGGGAGGGAGCCGGGCGGGACGGAGTCACCTAGTGCAG,23500 fluorescence intensity (a.u.)
8,CTCTCCTCCCTATTCTTTTCCTTTCCTCTCCTTTCCTTTCCGGAGTCACCTAGTGCAG,8870 fluorescence intensity (a.u.)
9,CATCTGCACGCATATATATCTGTAAACTCAGCGCGTTTTTCGGAGTCACCTAGTGCAG,8100 fluorescence intensity (a.u.)
10,TCAATTTTCTTGTTGACTCGGTGTTTTTGACTGTGGTCAACGGAGTCACCTAGTGCAG,10900 fluorescence intensity (a.u.)
11,GCGTGTGTTCTTGTGCTGGATTGTGGAGTTCTTGATCCCTCGGAGTCACCTAGTGCAG,10000 fluorescence intensity (a.u.)
12,GGGGCTGTTTGGTTTCCAGGGACTTATTCCAAGTCCCTGTCGGAGTCACCTAGTGCAG,9750 fluorescence intensity (a.u.)
13,GGGATATATCCTTTGACCGGTCAAACCTCGCGACTTCTTCCGGAGTCACCTAGTGCAG,18800 fluorescence intensity (a.u.)
14,CCCTAAATATTTGACACCGTTGACTTTTTTAAATATGTTTCGGAGTCACCTAGTGCAG,39600 fluorescence intensity (a.u.)
15,AAGTAAGATGCCACACACCATAGTCTGCTTCACTGTCAACCGGAGTCACCTAGTGCAG,9080 fluorescence intensity (a.u.)
16,TGTGCCAGTTGTTAGTCATGATCTTCCTGATGTGTCATCCCGGAGTCACCTAGTGCAG,8080 fluorescence intensity (a.u.)
17,CAGGTAATGGATTGATTGCAGGGTTGGGATTTGACCAGGTCGGAGTCACCTAGTGCAG,11300 fluorescence intensity (a.u.)
18,TTAGGTGTTTTGTAGTAGTGTAATGGGGCATATTCGTGGGCGGAGTCACCTAGTGCAG,8270 fluorescence intensity (a.u.)
19,TATTACTCCCTTCGTATTTTAATGTATGACGCCGTTGACTCGGAGTCACCTAGTGCAG,8820 fluorescence intensity (a.u.)
20,GATCCGCTCGCCCCGCCGCGCCGCCGACCATCGCCATCGCCGGAGTCACCTAGTGCAG,8410 fluorescence intensity (a.u.)
21,CTGCGGGAGGACGGGTCCGGGGCGGGGTCCGGGTCGGTGCCGGAGTCACCTAGTGCAG,9780 fluorescence intensity (a.u.)
22,CCCGGCCGCTCTCTCCGGGTGGGGTGGTGGGTGGCAAGGGCGGAGTCACCTAGTGCAG,21100 fluorescence intensity (a.u.)
23,TTTTCTCACCACTCTCTCTTTCGTGTTCTCTCTCTCTTGTCGGAGTCACCTAGTGCAG,12500 fluorescence intensity (a.u.)

row,Sequence,binding signal
1,CATCCAACCATCACACACAGTTAGCATATCAGTAGTCGTTCGGAGTCACCTAGTGCAG,8210 fluorescence intensity (a.u.)
2,TTTTTTTTTTATCCGTCCCTACTCCTCGCACCTTAAAAATCGGAGTCACCTAGTGCAG,10300 fluorescence intensity (a.u.)
3,GGTGCGGGGTGGCGGTGCTCGGCCACAGCGGCGCGCGGGGCGGAGTCACCTAGTGCAG,8130 fluorescence intensity (a.u.)
4,ACTGGTTTTACACATTATGTGGGCTAACTTAATACTCCTTCGGAGTCACCTAGTGCAG,8040 fluorescence intensity (a.u.)
5,TTTGTCGTTGCTTCCCTTCTTGGAGACCTTGCCTTGAAGACGGAGTCACCTAGTGCAG,8090 fluorescence intensity (a.u.)
6,GTTTTACATTTGTCCTAAATCAAACATATCTATCTTTGACCGGAGTCACCTAGTGCAG,8180 fluorescence intensity (a.u.)
7,CTCCCGCCGCGACTCGCCGCCGCGCGCGGCATCTCCGGCCCGGAGTCACCTAGTGCAG,8820 fluorescence intensity (a.u.)
8,GCCTTTTTAAATTTTTTTATCACATCAAAACTTTTTTATACGGAGTCACCTAGTGCAG,8370 fluorescence intensity (a.u.)
9,GCTCCGTGGCACTATTTTTTTTTTACCGCGAATCCTCCAACGGAGTCACCTAGTGCAG,9550 fluorescence intensity (a.u.)
10,CATCCGACCTCAACTCCTCTGTCCTCTACTACGCATCTCTCGGAGTCACCTAGTGCAG,14100 fluorescence intensity (a.u.)
11,GGGCGGGTTTGGATTTTTATTTGGTTTTCCTATGGAGTCCCGGAGTCACCTAGTGCAG,17800 fluorescence intensity (a.u.)
12,ATATTTGACACCGTTGACTTTTTAGCACATGTTTGACTGTCGGAGTCACCTAGTGCAG,33000 fluorescence intensity (a.u.)
13,ACTTCTTTAGGCGTTGACTTCTCCCTTTTCCTTTACTATTCGGAGTCACCTAGTGCAG,14800 fluorescence intensity (a.u.)
14,TCATATTGTACCTTCCACTTTTATTCTTTTAAAGCCTATACGGAGTCACCTAGTGCAG,9560 fluorescence intensity (a.u.)
15,ACACTTTCTCTCTTGTACACTTTCATTTCACGTGTCTAAACGGAGTCACCTAGTGCAG,17500 fluorescence intensity (a.u.)
16,CATTACTTTTTTGGTGGACTTGCAAAAACATGGGCATTTTCGGAGTCACCTAGTGCAG,8680 fluorescence intensity (a.u.)
17,TGTCACAGTGTTTTGTTTGTGTTTTTGACCTTGCTTTCCTCGGAGTCACCTAGTGCAG,16800 fluorescence intensity (a.u.)
18,TATTGCACCTTTTCTCTATTGTTTTGAATTCAGTGAAGATCGGAGTCACCTAGTGCAG,11600 fluorescence intensity (a.u.)
19,CACAGATCATTACACACTGTTTGAGCATCTCTCTATTCCTCGGAGTCACCTAGTGCAG,8320 fluorescence intensity (a.u.)
20,CCTCATTTGCTTCTTCTTCTTCTTCCTCCTCTTTGTTTCACGGAGTCACCTAGTGCAG,9120 fluorescence intensity (a.u.)
21,TGGGTTGTGGCAGTGTCTTATAAGGCTATATTAAGTCTATCGGAGTCACCTAGTGCAG,8060 fluorescence intensity (a.u.)
22,TGTGTTTGAGGGGTGTGTATGTGTTGTGTTGTAGGTCAACCGGAGTCACCTAGTGCAG,9510 fluorescence intensity (a.u.)
